Assay results reported in PubChem BioAssay (NCATS).
Several values for one entry are separate records, joined by “and”; a condition that tells them apart may be missing. Equal entries are not always repeated. Inconclusive results are not listed. Activity calls are given as the source filed them. Unless noted, the call rests on the fitted dose curve; in most records, active means well fitted curve in the direction sought with a large enough effect; inconclusive means small, poorly fitted or top-dose-only effect, or another doubt; inactive means no such curve, though single readings can be large; an effect the other way counts as inactive or inconclusive.

What was measured:
[1] = qHTS to identify inhibitors of the type 1 interferon - major histocompatibility complex class I in skeletal muscle: primary screen against the NCATS Mechanism Interrogation Plate v5.0 (MIPE) Libary (AID 1347411); further: nearly all actives have a fitted effect of over 65% in size;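 on activity change, negative = inhibition: plate controls were vehicle for no effect and reference inhibitor for full effect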
Method in brief: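 Cells were genome-edited human myoblasts carrying a HiBit tag on endogenous HLA-B. They were treated with IFN-beta (4.0 ng/ml) and titrated compounds (top 46 uM) for 24 hrs before lytic HiBiT detection.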

[2] = molecular target: Glutathione peroxidase 1 (Homo sapiens) (UniProt P07203); assay: Primary qHTS Assay for Inhibitors of Recombinant Selenoprotein Glutathione Peroxidase 1 (GPX1) (AID 1845191); further: nearly all actives have a fitted effect of over 65% in size
Sequence of Glutathione peroxidase 1 (Homo sapiens) (P07203 whole entry, looked up): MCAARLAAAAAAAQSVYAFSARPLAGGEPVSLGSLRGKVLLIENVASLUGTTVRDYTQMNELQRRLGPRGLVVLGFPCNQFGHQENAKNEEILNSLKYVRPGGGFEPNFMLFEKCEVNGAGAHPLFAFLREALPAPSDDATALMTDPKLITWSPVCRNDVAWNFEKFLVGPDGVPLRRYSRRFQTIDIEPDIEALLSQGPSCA
Method in brief: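 GR-coupled assay: compounds preincubated 30 min at room temperature with GPX1, then reaction started with CHP; final 10 nM GPX1, 1 mM GSH, 0.5 mM CHP, 0.5 mM NADPH, 100 nM GR, 0.01% BSA, pH 7.5 Tris buffer. NADPH fluorescence (340/450 nm) read at 0 and 15 min.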

[3] = molecular target: Phospholipid hydroperoxide glutathione peroxidase GPX4 (Homo sapiens) (UniProt P36969); assay: Primary qHTS Assay for Inhibitors of Recombinant Selenoprotein Glutathione Peroxidase 4 (GPX4) (AID 1845192); conditions: outcome: dose series up to 50 µM unless noted; further: nearly all actives have a fitted effect of over 65% in size; further: potency means the concentration at half of the fitted maximal effect; on activity change, negative = inhibition: on the % scale 0 is the no-effect control and ±100 the full control effect
Sequence of Phospholipid hydroperoxide glutathione peroxidase GPX4 (Homo sapiens) (P36969 whole entry, looked up): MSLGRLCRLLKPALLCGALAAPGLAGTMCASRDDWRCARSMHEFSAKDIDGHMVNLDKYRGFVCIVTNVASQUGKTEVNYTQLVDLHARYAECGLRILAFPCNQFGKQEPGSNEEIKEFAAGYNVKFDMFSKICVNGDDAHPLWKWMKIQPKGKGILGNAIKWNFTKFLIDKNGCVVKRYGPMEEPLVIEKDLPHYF
Method in brief: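 GR-coupled assay: recombinant GPX4 preincubated 30 min with compound at room temperature; final 200 nM GPX4, 1 mM GSH, 0.5 mM cumene hydroperoxide, 0.5 mM NADPH, 100 nM GR, 0.01% BSA, pH 7.5 Tris. NADPH fluorescence (340/450 nm) read at 0 and 15 min.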

[4] = qHTS drug screen for cell cycle checkpoint inhibitors in PARPi-resistant BRCA-mutant ovarian cancer cell lines. (AID 1963452; calls by dose curve; further: potency means the concentration at half of the fitted maximal effect); conditions: PEO1/OlaR viability, CellTiter-Glo luminescence, 96 h; for Z-AUC: stronger effect = lower value
Method in brief: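 PEO1, PEO4 and PEO1/OlaR ovarian cancer cells, 600 per well, exposed 96 h at 37C to a dilution series. Viability read by CellTiter-Glo luminescence, normalized to DMSO and empty wells; activity summarized as Z-AUC.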

[5] = Primary qHTS for inhibitors of nuclear receptor binding SET domain protein 2 (NSD2) in an isogenic RCH-ACV NSD2 p.E1099K mutant (9B) (AID 1645876); further: nearly all actives have a fitted effect of over 70% in size; further: potency means the concentration at half of the fitted maximal effect
[6] = Primary qHTS for inhibitors of nuclear receptor binding SET domain protein 2 (NSD2) in an RCH-ACV wild type WT cells (2C) (AID 1645877); further: nearly all actives have a fitted effect of over 70% in size; further: potency means the concentration at half of the fitted maximal effect
[7] = qHTS assay to identify inhibitors of the type 1 interferon - major histocompatibility complex class I in skeletal muscle: Counter screen cell viability and HiBit confirmation (AID 1347412); conditions: iHSKM muscle cells + IFN-b, HiBiT or CellTiter-Glo, 24 h; for activity change, negative = inhibition: at 45.9 µM (top of the series); further: potency means the concentration at half of the fitted maximal effect; on activity change, negative = inhibition: on the % scale 0 is the no-effect control and ±100 the full control effect; on all read-outs here: nearly all actives have a fitted effect of over 60% in size
Method in brief: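 After 24 h with human IFN-beta (4 ng/ml) and compound titrations (top 46 uM final, 1:3, 12 points), HLA-B HiBit myoblasts were lysed for either Nano-Glo HiBiT luminescence or CellTiter Glo viability on paired plates.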

[8] = qHTS Assay for Lipid Storage Modulators (AID 1519; calls by dose curve; on activity change, negative = inhibition: on the % scale 0 is the no-effect control and ±100 the full control effect); conditions: Drosophila S3 cells, BODIPY lipid droplet/cell ratio, laser cytometry, cells loaded with oleic acid
Method in brief: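 Cells seeded at 5,000 per well were treated with compounds over a concentration series and loaded with oleic acid (400 uM, as added). Lipid droplet fluorescence (488 nm excitation, 500-530 nm channel) was read by laser-scanning cytometry and normalized to 20 uM Triacsin C.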

[9] = measured here: PEO1 parental Z-AUC

SMILES: CC(=O)N1CCC(Nc2cc(C(=O)NC[C@H](O)CN3CCc4ccccc4C3)ncn2)CC1
- Potency [1]: inactive
- Potency [2]: inactive
- Potency [3]: inactive
- Z-AUC [4]: 0.665 (inactive)
- Z-AUC [4, 9]: 0.224
- Z-AUC ([4]; measured here: PEO4 Z-AUC): 0.188

SMILES: COC(=O)N(CC(=O)O)Cc1cccc(OCc2nc(-c3ccc(Cl)cc3)oc2C)c1
- Potency [1]: inactive
- Potency [2]: inactive
- Z-AUC [4]: 1.24 (inactive)
- Z-AUC [4, 9]: -0.00269
- Z-AUC ([4]; measured here: PEO4 Z-AUC): 0.458

SMILES: COc1cc(=C2C=c3ccccc3=N2)[nH]/c1=C/c1[nH]c(C)cc1C
- Potency [5]: inactive
- Potency [6]: inactive
- Potency [2]: inactive
- Z-AUC [4]: 0.716 (inactive)
- Z-AUC [4, 9]: 0.368
- Z-AUC ([4]; measured here: PEO4 Z-AUC): 1.02
- activity change, negative = inhibition ([7]; HiBiT): -23.6% (inactive)
- Potency ([7]; Viability): 1250 nM (active)

SMILES: C=C1/C(=C\C=C2/CCC[C@]3(C)[C@@H]([C@H](C)CCCC(C)(C)O)CC[C@@H]23)C[C@@H](O)C[C@@H]1O
- Potency [5]: 20.9 µM (active) and 18.6 µM (active)
- Potency [6]: 16600 nM (active)
- Potency [2]: inactive
- Potency [3]: inactive
- Z-AUC [4]: 0.612 (inactive) and 1.13 (inactive)
- Z-AUC [4, 9]: 0.475 and 0.837
- Z-AUC ([4]; measured here: PEO4 Z-AUC): 0.77 and 1.19
- activity change, negative = inhibition ([7]; HiBiT): -12.1% (inactive)
- activity change, negative = inhibition ([7]; Viability): -5.56% (inactive)

SMILES: NC(=O)c1cnc2[nH]ccc2c1NC1C2CC3C[C@H]1CC(O)(C3)C2 (some centres undefined)
- Potency [5]: 9.34 µM (active)
- Potency [6]: 9340 nM (active)
- Potency [2]: inactive
- Potency [3]: inactive
- Potency ([7]; HiBiT): 2220 nM (active)
- activity change, negative = inhibition ([7]; Viability): -16.1% (inactive)

SMILES: CC(=O)/C=C1/C(=O)N(C)c2ccccc21
- Potency ([7]; HiBiT): 19800 nM (active)
- activity change, negative = inhibition ([7]; Viability): -2.06% (inactive)

SMILES: CCC(=C/[C@H](C)C/C=C/C(C)=C/[C@@H](C)C(=O)[C@@H](C)[C@H](O)[C@@H](C)C/C(C)=C/C(=O)O)/C=C/[C@@H]1OC(=O)C=C[C@@H]1C
- Potency [5]: 0.0042 µM (active)
- Potency [6]: 4.2 nM (active)
- Potency [2]: inactive
- Potency [3]: 10100 nM (active)
- Potency [4]: 6920 nM (active)
- Z-AUC [4, 9]: -4.05
- Z-AUC ([4]; measured here: PEO4 Z-AUC): -3.51
- Potency ([7]; HiBiT): 3.1 nM (active)
- activity change, negative = inhibition ([7]; Viability): -3.47% (inactive)

SMILES: CC[C@@H](C)[C@H]1O[C@]2(CC[C@@H]1C)C[C@@H]1C[C@@H](C/C=C(\C)[C@@H](O[C@@H]3C[C@H](OC)[C@H](O[C@H]4C[C@H](OC)[C@@H](O)[C@H](C)O4)[C@H](C)O3)[C@@H](C)/C=C/C=C3\CO[C@@H]4[C@@H](O)C(C)=C[C@@H](C(=O)O1)[C@]34O)O2
- Potency ([7]; HiBiT): 27900 nM (active)
- Potency ([7]; Viability): 31300 nM (active)

SMILES: CN(C)C(N)=NC(=N)N
- outcome [1]: inactive
- outcome [3]: inactive [setting not given]
- outcome [4]: inactive

SMILES: Cn1nccc1Nc1nccc(-c2cc3c(s2)C(C)(C)N(CCN2CCOCC2)C3=O)n1
- Potency [1]: inactive
- Potency [2]: inactive
- Potency [3]: inactive
- Z-AUC [4]: -1.65 (inactive)
- Z-AUC [4, 9]: -0.829
- Z-AUC ([4]; measured here: PEO4 Z-AUC): -0.419

SMILES: CN1C(=O)N(c2cc(Cl)cc(Cl)c2)C(=O)[C@]12CN(Cc1cc(C(=O)O)cs1)C[C@H]2c1ccc(C#N)cc1
- Potency [1]: inactive
- Potency [2]: inactive
- Z-AUC [4]: 0.948 (inactive)
- Z-AUC [4, 9]: 1.08
- Z-AUC ([4]; measured here: PEO4 Z-AUC): 0.897

SMILES: O=C(/C=C\n1cnc(-c2cc(C(F)(F)F)cc(C(F)(F)F)c2)n1)NNc1cnccn1
- Potency [5]: 2.63 µM (active)
- Potency [6]: 2090 nM (active)
- Potency [3]: inactive
- Z-AUC [4]: -0.586 (inactive)
- Z-AUC [4, 9]: -2.16
- Z-AUC ([4]; measured here: PEO4 Z-AUC): -1.63
- Potency ([7]; HiBiT): 625 nM (active)
- activity change, negative = inhibition ([7]; Viability): -1.81% (inactive)

SMILES: Cc1cc(C)c(CNC(=O)c2cc(-c3ccc(N4CCN(C)CC4)nc3)cc3c2c(C)cn3C(C)C)c(=O)[nH]1
- Potency [5]: 16.6 µM (active) and 18.6 µM (active)
- Potency [6]: 20900 nM (active)
- Potency [2]: inactive
- Potency [3]: 12800 nM (active)
- Z-AUC [4]: -1.15 (inactive) and -0.405 (inactive)
- Z-AUC [4, 9]: -1.04 and 0.4
- Z-AUC ([4]; measured here: PEO4 Z-AUC): -1.52 and 0.0539
- activity change, negative = inhibition ([7]; HiBiT): 0.953% (inactive)
- activity change, negative = inhibition ([7]; Viability): -10.1% (inactive)

SMILES: Cc1cc(Oc2ccc3nc(COc4ccc(CC5SC(=O)NC5=O)cc4)n(C)c3c2)cc(C)c1N (centres undefined)
- Potency [1]: inactive
- Potency [2]: inactive
- Z-AUC [4]: -0.262 (inactive)
- Z-AUC [4, 9]: 0.128
- Z-AUC ([4]; measured here: PEO4 Z-AUC): -0.444

SMILES: CC[C@@H](Oc1cccc(CN(CCCOc2ccc(OC)cc2)c2nc3ccccc3o2)c1)C(=O)O
- Potency [1]: inactive
- Potency [2]: inactive
- Z-AUC [4]: 1.26 (inactive)
- Z-AUC [4, 9]: 0.312
- Z-AUC ([4]; measured here: PEO4 Z-AUC): 0.341

SMILES: O=C(CCc1ccc(O)cc1)c1c(O)cc(O)cc1O[C@@H]1O[C@H](CO)[C@@H](O)[C@H](O)[C@H]1O
- activity change, negative = inhibition ([8]; at 57.5 µM (top of the series)): 9.34% (inactive)
- max response ([8]; measured here: cell count channel max response): 19.8%
- max response ([8]; measured here: lipid channel max response): 29.9%
- Potency [5]: inactive
- Potency [2]: inactive
- Potency [3]: inactive
- Z-AUC [4]: 0.341 (inactive)
- Z-AUC [4, 9]: 0.557
- Z-AUC ([4]; measured here: PEO4 Z-AUC): 0.754
- activity change, negative = inhibition ([7]; HiBiT): 6.74% (inactive)
- activity change, negative = inhibition ([7]; Viability): 1.25% (inactive)

SMILES: CC(C)n1c(/C=C/[C@H](O)C[C@H](O)CC(=O)O)c(-c2ccc(F)cc2)c2ccccc21
- Potency [1]: inactive
- Potency [2]: inactive
- Potency [3]: inactive
- Z-AUC [4]: 1.2 (inactive)
- Z-AUC [4, 9]: 1.21
- Z-AUC ([4]; measured here: PEO4 Z-AUC): 1.13

SMILES: C/C=C1\NC(=O)[C@H]2CSSCCC=C[C@H](CC(=O)N[C@H](C(C)C)C(=O)N2)OC(=O)[C@H](C(C)C)NC1=O
- Potency ([7]; HiBiT): 0.4 nM (active)
- activity change, negative = inhibition ([7]; Viability): -27.6% (inactive)

SMILES: NC(=S)N/N=C/c1ncccc1N
- Potency [1]: inactive
- Z-AUC [4]: 0.978 (inactive)
- Z-AUC [4, 9]: 0.81
- Z-AUC ([4]; measured here: PEO4 Z-AUC): 0.897

SMILES: CC(C)C[C@H](NC(=O)[C@H](Cc1ccccc1)NC(=O)OCc1ccccc1)C(=O)C=O
- Potency [1]: inactive
- Potency [3]: inactive
- Z-AUC [4]: 0.592 (inactive)
- Z-AUC [4, 9]: 0.57
- Z-AUC ([4]; measured here: PEO4 Z-AUC): 0.338

SMILES: CN1CCN(c2ccc(Nc3ncc4cc(C#N)c(=O)n(C5CCCC5)c4n3)cc2)CC1
- Potency [5]: 0.59 µM (active)
- Potency [6]: 525 nM (active)
- Potency [2]: inactive
- Potency [3]: inactive
- Z-AUC [4]: -0.464 (inactive)
- Z-AUC [4, 9]: 0.47
- Z-AUC ([4]; measured here: PEO4 Z-AUC): 0.542
- Potency ([7]; HiBiT): 9910 nM (active)
- activity change, negative = inhibition ([7]; Viability): -23.1% (inactive)

SMILES: CN(C)Cc1ccc(S(=O)(=O)n2ccc(/C=C/C(=O)NO)c2)cc1
- Potency [5]: 1.86 µM (active)
- Potency [6]: 1860 nM (active)
- Potency [2]: inactive
- Potency [3]: inactive
- Z-AUC [4]: 0.736 (inactive)
- Z-AUC [4, 9]: 1.02
- Z-AUC ([4]; measured here: PEO4 Z-AUC): 1.35
- Potency ([7]; HiBiT): 7010 nM (active)
- activity change, negative = inhibition ([7]; Viability): -5.13% (inactive)
